Experimental data as given in PubChem BioAssay AID431 (Sanford-Burnham Center for Chemical Genomics, 2006).
Hit rate of the full screen: of about 63,000 compounds, about 1,100 (1.7%) were called active. This is one part of a sample in which actives are shown more often than they occur.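 The calls were made as follows: active = compounds whose percent cytotoxicity in the single-dose primary screen, scaled between solvent and toxic-drug controls, exceeds 50; inactive = the rest.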 Results with a measured potency or affinity are listed apart.

Test: cytotoxicity in KRAS-transformed pancreatic duct cells, primary screen, cell-based, fluorescence, HTS (AID 431);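 also: 0% = DMSO solvent wells and 100% = doxorubicin-treated wells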
Conditions: HPDE-C7K KRASV12 cells, Alamar Blue viability, 48 h; at 10 µM; hits give high values

Structure (SMILES)	cytotoxicity
CCCc1nc(N2CCOCC2)c(C#N)c2c1CCCC2	-0.6% (inactive)
CCN(CC)C(=O)c1sc(NC(=O)Cc2cccs2)c(C#N)c1C	-10.4% (inactive)
Cc1ccc2nc(NCc3ccco3)c(C=NCc3ccco3)c(=O)n2c1	-7.1% (inactive)
CSc1cccc(NC(=O)CSc2nc3ccccc3o2)c1	-18.9% (inactive)
Cn1c(=O)[nH]c(=O)c2c1nc(Sc1ncccn1)n2CCCc1ccccc1	3.9% (inactive)
Cc1occc1-c1nnc(SCc2nc3ccccc3c(=O)n2CC#N)n1C	-5.4% (inactive)
COc1ccc(-c2nc(SCC(=O)NCc3ccco3)c(-c3ccccc3)[nH]2)cc1OC	-6.7% (inactive)
Cc1cccc2sc(NC(=O)CN(C)S(=O)(=O)c3cccs3)nc12	28.8% (inactive)
COc1ccccc1NC(=O)N(Cc1ccco1)Cc1cc2cccc(C)c2[nH]c1=O	-5% (inactive)
CCOC(=O)Nc1ccc2c(c1)N(C(=O)CCN1CCOCC1)c1ccccc1S2	0.3% (inactive)
N#Cc1nc(COc2ccccc2)oc1NCCN1CCOCC1	-18.1% (inactive)
COc1ccccc1/C=N/n1cnnc1	-11.3% (inactive)
CCN1C(=O)c2cccc3c(NC(=O)c4ccc(S(=O)(=O)N(C)C)cc4)ccc1c23	0% (inactive)
COc1ccc(CCn2c(-n3nc(C)cc3C)nc3c2c(=O)[nH]c(=O)n3C)cc1	52.6% (active)
CC(=O)c1ccccc1OC(=O)c1ccco1	-0.8% (inactive)
CC1(N2CCOCC2)CC2(O)C(=[N+]1[O-])CCc1nonc12 (centres undefined)	17.7% (inactive)
CC(=O)C1=C(O)C(=O)N(CCN2CCOCC2)C1c1ccc(N(C)C)cc1 (centres undefined)	-11.6% (inactive)
COC(=O)c1coc(-c2ccc(C)cc2)c1C(=O)OC	-19.4% (inactive)
COC(=O)c1ccc(S(=O)(=O)N2C3CCC2CC(NC(=O)NC2CCCCC2)C3)cc1 (centres undefined)	-5.3% (inactive)
COc1ccccc1N1C(=O)C2C3C=CC(C3)C2(C)C1=O (centres undefined)	-3.4% (inactive)
O=C(Nc1ncc(Cc2ccccc2)s1)C1CCCO1 (centres undefined)	6.8% (inactive)
OC(CN1CCOCC1)CN1CCOCC1	13.2% (inactive)
Cc1ccc2[nH]c3c(c2c1)CCc1cn[nH]c1-3	35.6% (inactive)
COc1ccc(C2=CC(c3ccc(C)cc3)n3nnnc3N2)cc1 (centres undefined)	-4.4% (inactive)
Nc1cc(N)cc(-c2nc3ccccc3o2)c1	15.3% (inactive)

Structure (SMILES)	cytotoxicity
CCCCn1c(C(C)NC(=O)CCC)nc2ccccc21 (centres undefined)	2.5% (inactive)
CCOC(=O)c1ccc(NC(=O)CN2CCc3ccccc3C2)cc1	53.1% (active)
O=C(NC1CCCCCCC1)c1c(O)c2ccccc2[nH]c1=O	-19.1% (inactive)
C=CCN(CC=C)S(=O)(=O)c1ccc2nc(NC(=O)C(C)C)sc2c1	69.9% (active)
O=C(CN1CCN(c2ccccc2F)CC1)Nc1ccccc1F	-7% (inactive)
CCOC(=O)Cn1c(=O)n(C2CCCC2)c(=O)c2ccccc21	-5.4% (inactive)
COC(=O)/C=C1\NCCSC1=O	35.9% (inactive)
Cc1ccc2nc(-c3cccc(NC(=O)c4ccco4)c3)[nH]c2c1	65.5% (active)
O=C(CSc1n[nH]c(-c2ccncc2)n1)NC1CCS(=O)(=O)C1 (centres undefined)	-7.5% (inactive)
Cc1cccn2c(=O)c3cc(C(=O)N4CCN(C(=O)c5ccco5)CC4)n(C)c3nc12	-8.8% (inactive)
COc1cccc(NC(=O)CN2CCN(S(=O)(=O)c3ccc(C(C)C)cc3)CC2)c1	-4.2% (inactive)
c1coc(-c2nc3nc4ccccc4n3nc2-c2ccco2)c1	67.4% (active)
CCCn1nnc(NC(=O)c2cc3ccccc3o2)n1	-13.2% (inactive)
COc1ccc2nc3sc(C(=O)NCc4cccs4)c(N)c3cc2c1	5.5% (inactive)
CCN(CC)CCOc1ncnc2c1oc1ccccc12	-9.3% (inactive)
Cc1nc(NC(=O)CSc2ccccc2N)sc1C	3% (inactive)
COc1ccc(CNC(=O)Cc2ccc(OC)c(S(=O)(=O)N3CCOCC3)c2)cc1	3.6% (inactive)
COc1ccc(CNC(=O)c2cc(-n3cnnc3)ccc2Cl)cc1	-0.7% (inactive)
O=C(C1CCN(S(=O)(=O)c2cccc3cccnc23)CC1)N1CCN(C2CCCCC2)CC1	8.4% (inactive)
O=C(c1cc(-c2cccs2)on1)N1CCN(c2ccc(F)cc2)CC1	13.6% (inactive)
COc1ccc(C(=O)c2c[nH]c3ccccc23)cc1	15.5% (inactive)
COc1cc2ccccc2cc1C(=O)N1CCN(C)CC1	-4.6% (inactive)
COc1ccc(S(=O)(=O)Nc2cccc(Cl)c2)cc1OC	9.4% (inactive)
CCOC(=O)c1ccc(Oc2nc(NC)nc(SC)n2)cc1	-5.1% (inactive)
CC(=O)Nc1cccc(NC(=O)c2ccco2)c1	-14% (inactive)

Structure (SMILES)	cytotoxicity
CS(=O)(=O)N(CC(=O)N1CCN(Cc2ccccc2)CC1)Cc1ccccc1	-3% (inactive)
O=C(O)CCc1cc(I)c(Oc2ccc(O)c(I)c2)c(I)c1	81.2% (active)
NC(=O)c1c(NC(=O)Cc2cccs2)sc2c1CCC2	-2.4% (inactive)
COc1cc(NC(=O)CCCC(=O)OCC(F)(F)C(F)F)nc(OC)n1	-2.6% (inactive)
Clc1ccc(-n2nnnc2Sc2ncnc3sccc23)cc1	-6.3% (inactive)
c1ccc(N(c2ccccc2)c2nc(N3CCCC3)nc(-n3ccnc3)n2)cc1	1.4% (inactive)
Cc1cc(Nc2ccc3ccccc3c2)n2ncnc2n1	-8.1% (inactive)
CCOc1ccc(-c2[nH]ncc2Oc2cccc(OC)c2)c(O)c1	58.3% (active)
CCOc1cc(C(=O)N(C)c2ccccc2)cc(OCC)c1OCC	4.9% (inactive)
O=C(c1cccs1)n1cc(C(=S)N2CCOCC2)c2ccccc21	10% (inactive)
N#Cc1nc(-c2ccc(F)cc2)oc1N1CCCC1	3.4% (inactive)
CCCCOc1ccc(-c2ncc(Cl)cn2)cc1	-15% (inactive)
Cc1nc(CN2CCN(C(=O)NC3(c4ccccc4)CC3)CC2)cs1	-4.3% (inactive)
Cc1nc(SCc2cccc(F)c2)[nH]c(=O)c1C#N	-15.2% (inactive)
COc1ccc(-c2cc(=O)n(-c3nc4ccccc4[nH]3)[nH]2)cc1	10.5% (inactive)
Cc1nc(N2CCCC2)c2nnn(Cc3ccccc3Cl)c2n1	-7.7% (inactive)
COc1ccc(-c2nnc3sc(-c4cccs4)nn23)cc1OC	11.7% (inactive)
O=C(Cn1c(=O)oc2cc(S(=O)(=O)NCc3ccccc3)ccc21)NCc1ccco1	2.7% (inactive)
OC(CCN1CCCC1)(c1ccccc1)C1CCCCC1 (centres undefined)	28.9% (inactive)
CCOC(=O)c1nnn(-c2nonc2N)c1COc1ccccc1	-16.7% (inactive)
Cc1cc(NC(=O)CSc2nc3c(c(=O)n2-c2ccccc2)SC(C)C3)no1 (centres undefined)	5.9% (inactive)
COc1ccc2c(c1)c(=O)c(Br)c(C)n2Cc1ccccc1	0.5% (inactive)
CCc1ccccc1NC(=O)CN(C)C(=O)CN1C(=O)NC2(CCCCCC2)C1=O	2.1% (inactive)
Cc1cc(-c2nn3c(-c4ccccc4)nnc3s2)c2ccccc2n1	-2.8% (inactive)
CCOC(=O)CSc1nc2cc(OCC)ccc2cc1C#N	56.4% (active)

Structure (SMILES)	cytotoxicity
CC(=NCc1ccccc1)C1=C(O)COC1=O	-6% (inactive)
c1ccc2c(c1)[nH]c1c(N3CCCC3)ncnc12	20% (inactive)
CCCCCCSC1=C(C#N)C(c2ccc(C)o2)CC(=O)N1 (centres undefined)	-6.9% (inactive)
COc1ccc(C(=O)CSc2nnc(-c3ccccc3)o2)cc1	-6.4% (inactive)
CCC1Oc2ccc(C)cc2N(CC(=O)NCCC2=CCCCC2)C1=O (centres undefined)	0% (inactive)
COc1ccccc1-c1cc(C(F)(F)F)nc(S(=O)(=O)CCCC(=O)N2CCCCC2C)n1 (centres undefined)	50.1% (active)
O=C(Nc1ccc(-c2noc(CCc3ccccc3)n2)cc1)c1cccnc1	47% (inactive)
O=C(O)CSCCC(=O)Nc1ccc(F)cc1	-3.7% (inactive)
O=C(COCCOCC(=O)N(c1ccccn1)C1CCCCC1)N(c1ccccn1)C1CCCCC1	-24% (inactive)
c1ccc(C(CN2CCOCC2)c2ccccc2)cc1	-15.2% (inactive)
Cc1ccc(NC(=O)c2ccco2)c(NC(=O)c2cccs2)c1	-4.8% (inactive)
CC(C)(C)OC(=O)N1CCC[C@H]1C(=O)NCC1CCC(C(=O)O)CC1 (some centres undefined)	7.4% (inactive)
CCOc1ccccc1Oc1ccc(C(F)(F)F)cn1	-8.8% (inactive)
CCN(Cc1ccccc1)S(=O)(=O)c1ccc(C(=O)Nc2nnc(C3CC3)o2)cc1	6.4% (inactive)
CCOc1cc2c(C)cc(=O)oc2cc1Cl	0.2% (inactive)
COc1ccc(C2N=C(Nc3ccc(C)cc3)Nc3nc(C)cc(=O)n32)cc1 (centres undefined)	2.4% (inactive)
Cc1nc(Nc2nc(-c3ccccc3)cc(=O)[nH]2)nc2ccccc12	68.2% (active)
COc1ccc(-c2csc(N3CCOCC3)n2)cc1OC	2.9% (inactive)
CCOC(=O)c1cccc(C(=O)OCC)n1	-5.9% (inactive)
Cc1ccc(/C(O)=C2\C(=O)C(=O)N(c3cc(C)on3)C2c2cccc(Cl)c2)cc1 (centres undefined)	55.9% (active)
CCCOC(=O)CCCCC1SCC(NC(=O)OC)C1NC(=O)OC (centres undefined)	5.4% (inactive)
COCCn1nnnc1CN1CCC(NC(=O)c2ccc(Br)cc2)CC1	-2.4% (inactive)
O=C(Nc1ccc(S(=O)(=O)N2CCCCC2)cc1)c1ccncc1	-7.1% (inactive)
COc1ccc(C2C3=C(Nc4ncnn42)c2ccccc2CC3)cc1OC (centres undefined)	50.3% (active)
